The entries come from a sample that favours hits as a whole.
Methyltransferases = Primary Screen for Target Class Profiling of Small Molecule Inhibitors of Methyltransferases; purified enzyme, MTase-Glo SAH luminescence; active compounds read low; calls only at 40 µM; 25,000 tested, 3.9% active; AID 1745853, 2022; call rule not given here
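Each enzyme was reacted with SAM and its substrate, with compounds tested once at 40 uM; SAH formed was read by MTase-Glo luminescence.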
Numbers without * were called inactive; i = inactive; + = active, no number; ! = a repeat was not active. % is set by controls: 0 for no effect and ±100 for the full control effect.

SMILES	Methyltransferases
O=C(O)C1=CC(=C(c2ccc(O)c(C(=O)O)c2)c2ccc(O)c(C(=O)O)c2)C=CC1=O	+
O=C(O)c1cccc(CN2C(=O)/C(=C(\c3ccccc3)c3ccc(Cl)cc3)c3ccccc32)c1	+
C=C1C(=O)OC2CC(C)=C(C(C)CCCO[C@@H]3O[C@H](CO)[C@@H](O)[C@H](O)[C@H]3O)C(O)C12 (some centres not stated)	i
C[C@@H]1O[C@@H](O[C@@H]2CO[C@@H](O[C@H]3CC[C@@]4(C)C(CC[C@]5(C)C4CC=C4[C@@H]6CC(C)(C)CC[C@]6(C(=O)O[C@@H]6O[C@H](CO)[C@@H](O)[C@H](O)[C@H]6O)CC[C@]45C)[C@]3(C)CO)[C@H](O)[C@H]2O[C@@H]2O[C@H](CO)[C@@H](O)[C@H](O)[C@H]2O)[C@H](O)[C@H](O)[C@H]1O (some centres not stated)	i
Cc1ccc(C)c(N2CCN(C(=O)CCc3nnc4n(CCC(C)C)c(=O)c5ccccc5n34)CC2)c1	i
O=C(NCCc1ccccc1)Nc1cccn2ncnc12	i
O=C(CCc1nnc2n(Cc3ccccc3)c(=O)c3ccccc3n12)NCCc1ccc(Cl)cc1	i
CC(C)=CCC(O)/C(C)=C/CO[C@@H]1O[C@H](CO)[C@@H](O)[C@H](O)[C@H]1O (some centres not stated)	+
Cc1ccc(Cn2c(=O)c3ccccc3n3c(SCC(=O)Nc4cc(C)cc(C)c4)nnc23)cc1	i
CCc1ccc(CN2C(=O)c3c(C(=O)OC)ncn3CC2(C)C(=O)NC2CCCCCC2)cc1 (configuration not stated)	i
COc1ccc2cc3n(c2c1)CC(C)(C(=O)NC1CCCCC1)N(CCC(C)C)C3=O (configuration not stated)	i
O=C(CCc1nnc2n(Cc3ccccc3)c(=O)c3ccccc3n12)NCCN1CCCC1	i
COc1cc(CO)cc(OC)c1O[C@@H]1O[C@H](CO)[C@@H](O)[C@H](O)[C@H]1O	i
O=C(O)CCc1ccc(NCc2cccc3c2CCCN3CCOc2ccccc2)cc1F	+
O=C(/C=C/c1ccc(O)cc1)OC[C@H]1O[C@@H](O/C(=C\c2ccccc2)C(=O)O)[C@H](O)[C@@H](O)[C@@H]1O	i
NC[C@H]1O[C@@H](n2cnc3c(N)ncnc32)[C@H](O)[C@@H]1O	+
COCCNC(=O)CCc1nnc2n(Cc3ccccc3)c(=O)c3ccccc3n12	i
COc1cc(Nc2ncc3c(n2)-c2ccc(Cl)cc2C(c2c(F)cccc2OC)=NC3)ccc1C(=O)O	+!
O=C1c2ccccc2C(=O)c2cc(S(=O)(=O)NC3CCCCC3)ccc21	i
CN(C)CCC[C@]1(c2ccc(F)cc2)OCc2cc(C#N)ccc21	+
O=C1OCC2(CCN(Cc3c[nH]c4ccccc34)C2)N1Cc1ccccc1 (configuration not stated)	i
CCc1ccccc1N1C(=O)c2cc(-c3ccc(OC)cc3)nn2CC1(C)C(=O)NCc1ccccc1OC (configuration not stated)	i
CC(C)=CCC[C@](C)(O[C@@H]1O[C@H](CO)[C@@H](O)[C@H](O)[C@H]1O)[C@H]1CC[C@]2(C)[C@@H]1[C@H](O)CC1[C@@]3(C)CC[C@H](O)C(C)(C)C3[C@@H](O[C@@H]3O[C@H](CO)[C@@H](O)[C@H](O)[C@H]3O[C@@H]3O[C@@H](C)[C@H](O)[C@@H](O)[C@H]3O)C[C@]12C (some centres not stated)	i
COc1cccc(-c2ccc(NC(=O)C3CCCN3C(=O)CNC(C)=O)cc2)c1 (configuration not stated)	i
Cc1ccccc1CN1C(=O)c2nc3ccccc3n2CC1(C)C(=O)NC1CCCCC1C (configuration not stated)	i
SMILES	Methyltransferases
CC1(C)CC[C@]2(C(=O)O)CC[C@]3(C)C(=CCC4[C@@]5(C)C[C@@H](O)[C@H](O)[C@@](C)(CO)C5CC[C@]43C)C2C1 (some centres not stated)	i
COC(=O)C1=COC(O[C@@H]2O[C@H](CO[C@@H]3O[C@H](COC(=O)/C=C\c4ccc(O)cc4)[C@@H](O)[C@H](O)[C@H]3O)[C@@H](O)[C@H](O)[C@H]2O)C2C(CO)=CCC12 (some centres not stated)	i
COc1cccc(C2c3cccn3-c3sc4c(c3CN2C(=O)Nc2ccc(C)cc2)CCCC4)c1 (configuration not stated)	i
COc1c(-c2ccc(O)cc2)cc(OC)c2c1oc1cc(O)c(OC3OC(CO)C(O)C3O)cc12 (configuration not stated)	i
Cc1cccc(CNC(=O)C2(C)Cn3cnc(C(=O)NC4CC4)c3C(=O)N2C2CC2)c1 (configuration not stated)	i
CCCN1C(=O)c2cc(C(=O)N3CCN(C4CCCCC4)CC3)nn2CC1(C)C(=O)NC1CCCC1 (configuration not stated)	i
CC(C)c1cc2c(N3CCN(C4=NCC(C)(C)S4)CC3)ncnc2s1	+
CC(C)(C)c1ccc(S(=O)(=O)/C=C/C#N)cc1	+
CCc1cc2c(cc3n2CC(C)(C(=O)NC2CCCCCC2)N(CCC(C)C)C3=O)s1 (configuration not stated)	i
Cc1c(O)cc(O)c2c(=O)c(O)c(-c3ccc(O)c(O)c3)oc12	+
COc1ccccc1CN1C(=O)c2nc3ccccc3n2CC1(C)C(=O)NCc1ccccc1 (configuration not stated)	i
Cc1ccc(C#N)c(-c2cc(NCc3cccnc3)nc3[nH]ccc23)n1	i
O=c1[nH]c2ccc(S(=O)(=O)N3CCN(Cc4ccc5c(c4)OCO5)CC3)cc2[nH]1	i

Screens: PubChem BioAssay, National Center for Advancing Translational Sciences (NCATS)
